Tgondii IFNg: inhibitors of Toxoplasma gondii growth with IFN-gamma. Toxoplasma gondii growth in IFN-gamma-treated host cells; hits give low values. activity change, negative = inhibition, % (test concentration not listed). hit rate 3.8% among 69,000. AID 1259416; in the data active = activity change below about -70%, passing the limit was not always enough;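 note: host cells are HeLa cells infected with Toxoplasma gondii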
* marks the source's active call; other numbers are inactive results; i = inactive. The sample as a whole holds a higher share of hits than the screen did.

SMILES | Tgondii IFNg
COCCC1COC2(CCN(c3ccc(F)cc3)CC2)C1 (configuration not stated) | -15
CCn1c(CC2CCN(CCc3ccccc3)CC2)n[nH]c1=O | -5
Cc1ccc(S(=O)(=O)NC(=O)c2ccccc2)cc1 | -23
O=C(Cn1ncc2c(N3CCCCCC3)ncnc21)NCc1ccc(F)cc1 | -99*
CN(Cc1cc2ccccc2s1)C(=O)c1cc(CN2CCOCC2)on1 | -1
COc1ccc(-c2ccc(-n3cnnc3)nc2C)cn1 | -88*
O=S(=O)(Nc1ccccc1SCc1cccc(Cl)c1F)c1cccc2nonc12 | 138
O=c1[nH]c(-c2ccccc2)nnc1/C=C/c1ccccc1 | -85*
Cc1ccc2c(C)c(C(=O)N3CCCN(C(=O)C4CCCO4)CC3)oc2c1 (configuration not stated) | 7
Cc1ccc(-c2coc(-c3ccc(NC(=O)Nc4ccc(F)cc4)cc3)n2)cc1 | 29
N#Cc1cccc(-c2ccc(C3[C@@H]4CN(C(=O)C5CCOCC5)C[C@H]3N4)cc2)c1 (some centres not stated) | -10
CCc1ccccc1NC(=O)c1nnn(Cc2nc(-c3ccc(OC)cc3OC)oc2C)c1C | -37
COc1ccc(C(=O)NCCc2sc(-c3cccc(F)c3)nc2C)c(OC)c1 | -42
CN(C)C(=O)c1cnc2n1CCN(Cc1ccc3c(c1)OCO3)C2 | 3
COc1cccc(C#Cc2ccc3c(c2)O[C@H](CN(C)C(=O)CN2CCOCC2)[C@@H](C)CN([C@H](C)CO)S3(=O)=O)c1 | -6
O=C(NCCc1csc(-c2cccc(F)c2)n1)c1ccccc1F | -22
Cc1ccc(S(=O)(=O)Nc2c(Cl)c(Cl)nc(C#N)c2Cl)cc1 | -93*
CN(C)C(=O)c1cccc(-c2ccc(C3[C@@H]4CN(Cc5ccccc5F)C[C@H]3N4)cc2)c1 (some centres not stated) | -6
CCN(CC)c1ncnc2c1cnn2CC(=O)Nc1ccc(F)cc1 | -19
Cc1c(C)n(C(=O)CSc2nnc(-c3ccccc3)o2)c2ccccc12 | 6
CCCCOc1ccc(C(=O)NCCc2sc(-c3ccc(Cl)cc3)nc2C)cc1 | -74*
COc1cccc(CNC(=O)c2nc(Nc3ccc(C)cc3)c3ccccc3n2)c1 | -101*
CCCOCCn1nc(C2CCCNC2)n(CC)c1=O (configuration not stated) | -48
Cc1cc(F)ccc1NC(=O)c1c(O)c2ccccc2n(-c2ccccc2)c1=O | 16
CC(C)(C)C(=O)N1CCN(c2ccc(C(F)(F)F)cn2)CC1 | -7
SMILES | Tgondii IFNg
Nc1nnc(SCc2ccccn2)s1 | 5
CCN1CCCn2c(nc(CNc3ccccn3)cc2=O)C1 | 18
CN(C)S(=O)(=O)CCNC(=O)C(=O)N1CCc2ccccc21 | -1
CC(C)(O)C#Cc1cccc(C(=O)NCC[C@@H]2C[C@@H]3C=C[C@H]2C3)c1 | -1
O=C(NCCN1CCC(O)(c2ccc(F)cc2)CC1)c1c(F)cccc1F | 13
CN(CCOc1ccc(CC(Nc2ccccc2C(=O)c2ccccc2)C(=O)O)cc1)c1ccccn1 (configuration not stated) | 7
COCC1c2nnn(C)c2CCN1C(=O)COc1ccccc1C (configuration not stated) | -10
COc1ccc(S(=O)(=O)Nc2nnc(CC(C)C)s2)cc1 | 7
CC(C)(C)[S@@](=O)N1Cc2cc(C(=O)NC3CCC3)nc(-c3cccc(Br)c3)c2[C@H]1CCO | 48
Cc1cc(C)n(-c2ncnc3c2nnn3Cc2ccccc2Cl)n1 | -56
O=c1[nH]c(N2CCOCC2)nc2c1CCN(Cc1ccc(O)cc1)C2 | 37
Cc1c(-c2ccccc2)n[nH]c1C(=O)N(C)Cc1cccc2ncccc12 | -54
CN1CCN(C2Cc3ccccc3Sc3ccc(Cl)cc32)CC1 (configuration not stated) | -82*
O=C(Nc1ccccc1-c1ccccc1)c1csnn1 | 2
COc1ccc(CC(=O)N2CCn3nnc(COc4cccnc4)c3C2)cc1 | -7
C=CCNc1ncc(-c2cnccn2)c(-c2c(C)noc2C)n1 | 0
CN1CCCC1CCNC(=O)CC(=O)Nc1ccc(F)c(Cl)c1 (configuration not stated) | -47
COc1cccc(Nc2ccc3c(C4CCCN4C(=O)c4cccnc4)nnn3c2)c1 (configuration not stated) | -13
Clc1ccc(CSc2cccs2)cc1 | 11
Cc1ccc(C2c3[nH]c4ccccc4c3CCN2C(=O)c2ccccc2F)cc1 (configuration not stated) | -130*
C=CCOc1ccccc1NC(=O)c1cc(=O)c2cc(C)c(C)cc2o1 | 47
Cc1nc(-c2cc(S(=O)(=O)N3CCC(C)CC3)c(C)s2)sc1C | 16
O=C(NCCc1csc(-c2ccc(Cl)cc2)n1)c1cccc(F)c1 | -50
O=C(c1cncc(N2C[C@H]3CC=CC[C@H]3C2)n1)N1CCOCC1 | 7
COC(=O)c1c(NCc2cccc(OC)c2)c2cccc(Cl)c2[nH]c1=O | -48
SMILES | Tgondii IFNg
CCOC(=O)Cn1c(C)cc(=O)c2ccccc21 | -9
Fc1cccc(-c2nc3c(c(NC4CC4)n2)CNCC3)c1 | -86*
Cc1oc(-c2ccc(NC(=O)c3ccccc3C(F)(F)F)cc2)nc1Cn1cccn1 | -46
COc1ccccc1OCCn1cc(/C=C/C2=CCN(C)CC2)c2ccccc21 | 88
CCN1C(=O)CCc2cc(NC(=O)c3ccc(C(C)C)cc3)ccc21 | -105*
CN(Cc1cccc2cnccc12)c1ccc(-c2nccn2C)nn1 | 2
CC(C)Oc1ccc(C(=O)NCCc2csc(-c3cccc(F)c3)n2)cc1 | 36
COc1cc(NC(=O)c2nc(-c3cccc(F)c3)n3c2CCCCC3)cc(OC)c1OC | -105*
CC(C)(C)c1nnc(NC(=O)C2CC(=O)N(CCc3c[nH]c4ccc(F)cc34)C2)s1 (configuration not stated) | 74
CCCn1nccc1C(=O)N1CCNC(=O)C1c1ccc(F)cc1 (configuration not stated) | -3
COc1cccc(NC(=O)NCC(c2cccnc2)c2cn(C)c3ccccc23)c1 (configuration not stated) | 118
COc1ccc(OC)c(NC(=O)c2cncc(NS(=O)(=O)c3ccc(Br)cc3)c2)c1 | 19
CCO[C@H]1COC[C@@H]1NC(=O)Cc1c(C)[nH]c2ccccc12 | 5
N#Cc1ccc(OCc2c(Cl)sc3ccc(Cl)cc23)cc1 | -6
CN1CCN(CCC(=O)N2CCN(c3nsc4ccccc34)CC2)CC1 | 25
CCOC(=O)C1=C(C)NC(C)=C(C(=O)OC)C1c1cccc([N+](=O)[O-])c1 (configuration not stated) | -2
Cc1ccc(N2CCC3(CC2)NC(=O)CC3c2cnn(C)c2)nn1 (configuration not stated) | 13
Cc1ccc(-c2cc(O)c3c(c2)CN(C(=O)CCCn2cncn2)CCO3)cc1 | -76*

Bioassay records from PubChem BioAssay.
